Measured values published in PubChem BioAssay (NCATS).
Inconclusive results are not listed. Values without a mark were called inactive. Activity calls are given as the source filed them. Calls come from the whole dose curve; as a rule, active = well fitted cell-killing curve with a large enough effect; inconclusive = small, poorly fitted or top-dose-only effect; inactive = flat fitted curve, though single readings scatter.

test: qHTS of pediatric cancer cell lines to identify multiple opportunities for drug repurposing: Primary screen for Rh18 cells (AID 1347102); settings: Rh18 rhabdomyosarcoma viability, CellTiter-Glo luminescence, 48 h; series mostly up to 46 µM; activity change, negative = cytotoxic: at the top concentration; note: nearly all actives have a fitted effect of over 65% in size
Excerpt: Drug repurposing or repositioning has been offered as a strategy for drug development in oncology programs. This approach has special potential for childhood cancers and other rare or orphan diseases, where the expected return on new drug development has been a disincentive to pharmaceuticals.
In this project we exploit the poly-pharmacology of drugs to discover new indications via phenotypic screening of a panel of 19 well-characterized cell lines derived from solid tumors seen in children and adolescents. The goal is to identify approved drugs with previously unrecognized anticancer properties that has the potential to reveal new mechanisms and biological processes involved in carcinogenesis or drug resistance. We employed a titration-based paradigm (quantitative high-throughput screening or qHTS), where all compounds were tested at multiple concentrations for their effect on cell viability. Concentration-response curves (CRCs) were derived directly from the primary screen, and both potency and efficacy values were used to identify compounds with robust bioactivity profiles. We screened the NIH Chemical Genomics Center (NCGC) Pharmaceutical Collection (NPC) and Mechanism Interrogation Plate (MIPE) small molecule collections of approved and investigational compounds against these cell lines; and measured metabolically active cells after 48 hours of compound treatment as a proxy for cell viability.
Assay Submitter: Nathalia J. Martinez, National Center for Advancing Translational Sciences, National Institutes of Health, Rockville, MD, USA; email: natalia.martinez@nih.gov
[1] Shen, M et al. Quantitative high-throughput phenotypic screening of pediatric cancer cell lines identifies multiple opportunities for drug repurposing. Oncotarget 2017 Dec 19;9(4):4758-4772. PMID 29435139.
The cells were obtained from University of North Carolina (UNC), Pediatric Preclinical Testing Program (PPT), and Coriell Institute (CI).
qHTS cell viability assay:
Cells were assayed in growth media at a density of 500-1,000 cells/well. Five microliters of cells were dispensed into 1,536-well, white, solid-bottom, TC-treated plates (Greiner Bio One) using a multidrop dispenser and incubated at 37 degrees C, 5% CO2, under a humidified atmosphere for 5 hours. Twenty-three nanoliters of compounds and controls (neutral control DMSO or positive control bortezomib at final concentration of 2.3 µM) were subsequently transferred by Kalypsys pintool. For primary screens, the MIPE collection was tested at 11-point dilutions (final concentrations range from 0.78 nM to 46 µM) and the NPC collection at 8-point dilutions (final concentrations range from 0.59 nM to 46 µM). Compounds tested in follow-up screens were assayed at 11-point dilutions. Cells were incubated for 48 hours, followed by addition of 3 µL of CellTiter-Glo (Promega). After a 15 min incubation at room temperature, samples were analyzed for luminescence intensity using a ViewLux High-throughput CCD imager equipped with clear filters.
% is set by controls: 0 for no effect and ±100 for the full control effect; potency is the fitted concentration of half-maximal effect.

Going from `C[C@@H]1CC[C@@]2(OC1)O[C@H]1C[C@H]3[C@@H]4CC[C@H]5C[C@@H](O)CC[C@]5(C)[C@H]4CC(=O)[C@]3(C)[C@H]1[C@@H]2C` to `NC(N)=NCCC[C@H](N)C(=O)O`, the activity change, negative = cytotoxic rises from 11.3% [at 4.84 µM] to 15.1% [at 4.84 µM].

With `Cc1cc2nc3c(=O)[nH]c(=O)nc-3n(C[C@H](O)[C@H](O)[C@H](O)CO)c2cc1C` the “activity change, negative = cytotoxic” value was 7.98% [at 16.1 µM].

Compared with `CC1(C)S[C@@H]2[C@H](NC(=O)Cc3ccccc3)C(=O)N2[C@H]1C(=O)O` (tested in a mixture with another compound), `CC1CC(OC(=O)C(O)c2ccccc2)CC(C)(C)N1C` (stereo not given) is lower in “activity change, negative = cytotoxic” value: 16.5% for the first, 12.5% for the second.

Compared with `COc1ccc2[nH]c(S(=O)Cc3ncc(C)c(OC)c3C)nc2n1` (stereo not given), `COc1cc2[nH]c(=O)[nH]c(=O)c2cc1OC` is higher in “activity change, negative = cytotoxic” value: 13.5% for the first, 14.8% for the second.

First: O=C(O)CC(O)C(=O)O (stereo not given)
Second: Cc1cccc(C)c1NC(=O)CN(CC(=O)O)CC(=O)O
The “activity change, negative = cytotoxic” value of the first is higher: 14.8% for the first, 9.32% for the second.

Going from `CCCCN1CCCC[C@H]1C(=O)Nc1c(C)cccc1C` to `CNC(=O)Oc1ccc2c(c1)[C@]1(C)CCN(C)[C@@H]1N2C`, the “activity change, negative = cytotoxic” value rises from -19% to 29%.

First: COC(=O)C1=C(C)NC(C)=C(C(=O)OC)C1c1ccccc1[N+](=O)[O-]
Second: CCCOC(=O)c1ccccc1
The “activity change, negative = cytotoxic” value of the first is lower: -6.42% for the first, 7.91% for the second.

First: O=C(O)CN1C(=O)c2cccc3cccc(c23)C1=O
Second: O=C(O)c1ccccc1-c1ccc(C(F)(F)F)cc1
The “activity change, negative = cytotoxic” value of the first is lower: 3.86% for the first, 6.61% for the second.

Going from `OCC(CO)N[C@H]1C[C@](O)(CO)[C@@H](O)[C@H](O)[C@H]1O` to `CN(C)CCCO[C@@H]1[C@H]2OC(C)(C)O[C@H]2O[C@@H]1C(O)CO` (stereo not given in full), the “activity change, negative = cytotoxic” value rises from 1.69% to 17.3%.

First: C=CCn1c(=O)n([C@@H]2O[C@H](CO)[C@@H](O)[C@H]2O)c2nc(N)[nH]c(=O)c21
Second: Nc1nc2c(ncn2CCC(CO)CO)c(=O)[nH]1
The “activity change, negative = cytotoxic” value of the first is higher: 13.7% for the first, 8.74% for the second.

First: Cc1cc(C(C#N)c2ccc(Cl)cc2)c(Cl)cc1NC(=O)c1cc(I)cc(I)c1O (stereo not given)
Second: CC1=C(CC(=O)O)c2cc(F)ccc2/C1=C\c1ccc(S(C)=O)cc1 (stereo not given)
The “activity change, negative = cytotoxic” value of the first is lower: -6.17% for the first, 8.69% for the second.

Going from `CO/N=C(\C(=O)N[C@@H]1C(=O)N2C(C(=O)O)=C(CSc3nc(=O)c(O)nn3C)CS[C@H]12)c1csc(N)n1` to `CCn1cc(C(=O)O)c(=O)c2cnc(N3CCNCC3)nc21`, the “activity change, negative = cytotoxic” value falls from 15.3% to 8.47%.

Compared with `NS(=O)(=O)c1cc2c(cc1Cl)NC(CSCc1ccccc1)=NS2(=O)=O`, `c1ccc(CN(CC2=NCCN2)c2ccccc2)cc1` is higher in “activity change, negative = cytotoxic” value: -3.09% for the first, 14.7% for the second.

First: Cc1ccc(C(C)C)cc2c(C)ccc1-2
Second: CC1=C(CC(=O)O)c2cc(F)ccc2/C1=C\c1ccc(S(C)(=O)=O)cc1
The “activity change, negative = cytotoxic” value of the first is higher: 11% for the first, 2.34% for the second.

Compared with `Oc1cccc(O)c1`, `CCC(=O)c1ccc(O)cc1` is lower in “activity change, negative = cytotoxic” value: 24.4% for the first, 5.42% for the second.

First: O=S(=O)(O)c1cc(I)c(O)c2ncccc12
Second: O=C1N=C(O)CN1/N=C/c1ccc(-c2ccc([N+](=O)[O-])cc2)o1
The “activity change, negative = cytotoxic” value of the first is higher: 16.4% for the first, 12% for the second.

First: Cc1cc(O)cc2c1O[C@](C)(CCC[C@H](C)CCC[C@H](C)CCCC(C)C)CC2
Second: CCCCOc1cc(C(=O)OCCN(CC)CC)ccc1N
The “activity change, negative = cytotoxic” value of the first is higher: 6.44% for the first, -1.37% for the second.

Compared with `CC12CCC(CC1)C(C)(C)O2`, `CC1(C)[C@@H]2CC[C@@]1(C)C(=O)C2` is higher in “activity change, negative = cytotoxic” value: 8.97% for the first, 20.2% for the second.

Going from `CC(C)C(=O)c1c(C(C)C)nn2ccccc12` to `CC(COc1ccccc1)NC(C)C(O)c1ccc(O)cc1` (stereo not given), the “activity change, negative = cytotoxic” value falls from 17.5% to 7.21%.

Going from `CCCCN(CCCC)CCCOC(=O)c1ccc(N)cc1` to `CCN(CC)CCSC(=O)C(c1ccccc1)c1ccccc1`, the “activity change, negative = cytotoxic” value falls from 7.2% to -19.4%.

For `CC[C@H]1CN2CCc3cc(OC)c(OC)cc3[C@@H]2C[C@@H]1C[C@H]1NCCc2cc(OC)c(OC)cc21`, the Potency was 2110 nM (active).
